# Screens as filed in PubChem BioAssay.
# Hits are enriched below; roughly 0.99% of the tested compounds scored in any of these assays.
# NS1 inh: inhibitors of influenza NS1 protein function; Potency, µM (titrated, usually from 46.1 µM), for inactives: at the highest dose activity, positive = more growth; actives 0.4% (n = 270,000); AID 2326; calls by dose curve; also: potency is read from the fitted curve at half-maximal effect; actives are rising curves; nearly all actives have a fitted effect of over 50% in size
#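 Recovery from NS1-induced slow growth read by OD600 in budding yeast switched to galactose assay medium (pH 6.0, -URA) at 1:100 dilution. Compound 23 nl per well; the matching strain lacking NS1 serves as control.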
# AMA1 RON2 block: disrupts binding of P. falciparum AMA1 to RON2; AlphaScreen AMA1-biotinylated RON2 peptide binding; Potency, µM (doses to about 58.2 µM), without a hit: at the top dose activity change, negative = inhibition, usual class: inhibitors; actives 0.2% (n = 360,000);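 also: potency is read from the fitted curve at half-maximal effect; 0% = vehicle wells and -100% = peptide control; nearly all actives have a fitted effect of over 45% in size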
#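 AMA1 (3D7) with his tag at 25 nM final met compounds first, then biotinylated RON2 peptide at 25 nM; detection used donor plus acceptor beads, 10 µg/mL apiece, read by AlphaScreen after 30 min at room temperature.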
# AmpC detergent: blocks E. coli AmpC beta-lactamase in detergent assay | P00811 | AmpC hydrolysis of nitrocefin, absorbance 480 nm, 0.01% Triton | Potency, µM (highest dose often 114 µM), for the others: at the top dose activity change, negative = inhibition, hits mostly inhibitors | actives 0.041% (n = 370,000);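 also: potency is read from the fitted curve at half-maximal effect; 0% = no-compound wells and -100% = no-enzyme wells; nearly all actives have a fitted effect of over 25% in size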
# Target sequence (P00811 whole entry, looked up): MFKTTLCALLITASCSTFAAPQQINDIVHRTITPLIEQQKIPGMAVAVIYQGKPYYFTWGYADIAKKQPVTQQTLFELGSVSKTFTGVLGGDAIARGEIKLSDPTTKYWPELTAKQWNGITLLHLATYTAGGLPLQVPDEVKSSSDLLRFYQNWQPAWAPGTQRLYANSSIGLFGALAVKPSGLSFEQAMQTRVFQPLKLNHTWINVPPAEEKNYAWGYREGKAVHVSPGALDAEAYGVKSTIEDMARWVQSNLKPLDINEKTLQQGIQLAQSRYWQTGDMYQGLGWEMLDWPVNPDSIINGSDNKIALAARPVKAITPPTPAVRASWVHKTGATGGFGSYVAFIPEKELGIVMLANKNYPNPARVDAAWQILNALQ
#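 AmpC (5.3 nM in the dispensed reagent) in 20 mM phosphate pH 7.0 with 0.01% (detergent screen) or 0.0001% Triton X-100 was preincubated with compounds for 15 min at room temperature. Nitrocefin was then added from an 800 uM solution, and hydrolysis was followed at 480 nm.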
# SARS PLpro yeast: blocks SARS-CoV papain-like protease in a yeast assay; S. cerevisiae expressing SARS-CoV PLpro, growth rescue; Potency, µM (highest dose often 32.9 µM), without a hit: at the highest dose activity, positive = growth rescue, usual class: activators; actives 0.19% (n = 330,000); AID 485353; calls by dose curve; also: potency is read from the fitted curve at half-maximal effect; 0% is about no effect; nearly all actives have a fitted effect of over 55% in size
# AmpC no deterg: blocks E. coli AmpC beta-lactamase in detergent-free assay | P00811 | AmpC nitrocefin hydrolysis, absorbance 480 nm, 0.0001% Triton | Potency, µM (doses to about 57.1 µM), inactives show at the top dose activity change, negative = inhibition, actives largely listed as inhibitors | actives 0.52% (n = 330,000) | AID 485341;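 also: potency is read from the fitted curve at half-maximal effect; plate controls were no compound for no effect and no enzyme for full effect; nearly all actives have a fitted effect of over 20% in size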
#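 AmpC (5.3 nM in the dispensed reagent) in 20 mM phosphate pH 7.0 with 0.01% (detergent screen) or 0.0001% Triton X-100 was preincubated with compounds for 15 min at room temperature. Nitrocefin was then added from an 800 uM solution, and hydrolysis was followed at 480 nm.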
# NS1 inh valid: validation of influenza NS1 protein function inhibitors. shares compounds with NS1 inh. influenza NS1 function cell assay, 15-point titration. activity change, negative = inhibition, % at 32.9 µM. 1,400 tested, under 10 active. AID 492980; calls by dose curve; also: 0% is about no effect
# PR8 titer: influenza virus titer reduction, NS1 project. shares compounds with NS1 inh. MDCK infected influenza A/PR/8/34, virus titer TCID50; stronger effect = lower value. virus titer (log TCID50), log10 TCID50 at 5 µM. actives 30% (n = 95); call rule not given here
# * = called active by the depositor; ? = inconclusive; / = no result shown; [ ] = dose if it differs, or a comment. Unless noted, calls follow the shape of the dose curve; as a rule, active = well fitted curve in the direction sought with a large enough effect; inconclusive = small, poorly fitted or top-dose-only effect, or another doubt; inactive = no such curve, though single readings can be large; an effect the other way counts as inactive or inconclusive.
SMILES,NS1 inh,AMA1 RON2 block,AmpC detergent,SARS PLpro yeast,AmpC no deterg,NS1 inh valid,others
CCN(CC)c1ccc(C=C(c2nnnn2-c2ccccc2)c2nnnn2-c2ccccc2)cc1,7.9µM*,-12%,-13%,7%,?,15,
CCCC[C@]12Cc3ccccc3[C@H](O1)C1=C(O2)C(=O)c2ccccc2C1=O,-9%,/,-7%[22.9 µM],2%[6.58 µM],-27%[11.4 µM],/,
CCOc1ccc(-c2cn(-c3ccccc3OC)c(=S)[nH]2)cc1,?,39%,5%,1%,-32%,-34,
CS(=O)c1ccccc1COC(=O)Nc1ccc(Cl)cc1 (stereo not given),5%,1%,5%,1%,6.3µM*,/,
C=CCn1c(=NC(=O)C2CC2)sc2cc(NC(C)=O)ccc21,-4%,5%,-5%,3%,5%,/,
Cc1ccc(C)c(S(=O)(=O)N2CCCOC2CNC(=O)C(=O)NCCCn2ccnc2)c1 (stereo not given),-3%,-5%,-6%,16%,-4%,/,
COc1ccc(CC(=O)N/N=C(\C)CC(=O)Nc2ccc(N(C)C)cc2)cc1,3%,12%,4%,-4%,53%,/,
O=C(Cn1ncc2c([nH]c3ccccc32)c1=O)Nc1cccc(C(F)(F)F)c1,/,/,12%,/,/,/,
COc1ccc(OCCCCN(C)Cc2ccccc2)cc1,-9%,?,-17%,-1%,-1%,/,
CCOc1ccc(NC(=O)c2cccc(N3CCCS3(=O)=O)c2)cc1,/,/,-7%,/,/,/,
CCc1ccc2oc(-c3ccc(C)c(NC(=O)Cc4ccccc4)c3)nc2c1,/,/,8%,/,/,/,
CC(=O)C(Sc1nc(N(C)C)nc(N(C)C)n1)C(=O)Nc1ccccc1 (stereo not given),-1%,0%,?,-1%,-9%[2.29 µM],/,
Cc1cc(NC(=O)CCC(=O)N(CC(=O)NC2CCCC2)c2cccc(F)c2)no1,?,0%,2%,3%,16%,-7,
CCN1CCN(Cc2c(O)ccc3c2O/C(=C\C=C\c2ccccc2)C3=O)CC1,10µM*,-7%,?,-3%,169%,-35,
CC(=O)Nc1sc(N/N=C/c2ccc(C)cc2)nc1-c1ccc(C)cc1,8%,17%,2%,10%,8%,/,
COc1ccc(NC(=O)CC(=O)Nc2ccc(OC)cc2OC)c(OC)c1,?,-10%,-17%,1%,-2%,2,
CCOc1ccc(C(=O)Nc2ccc(-c3cc4ccccc4oc3=O)cc2)cc1Br,/,/,2%,/,/,/,
Cc1ccc2nc(N3CCN(C)CC3)c(C#N)cc2c1,6.3µM*,-2%,-1%,-4%,-1%,0,
O=C(c1cc2ccccc2o1)N1CCN(S(=O)(=O)c2cccs2)CC1,10µM*,4%,1%,8%,-5%,14,
Cc1cc(C)c(NC(=O)CCN2CCCCC2)c(C)c1,/,/,19%,/,/,/,
Cc1oc2ccc(O)c(CN3CCN(C)CC3)c2c1C(=O)Nc1ccccc1,/,/,15%,/,/,/,
CCCC(=O)Nc1ccc(S(=O)(=O)N2CCCC2)cc1,0%,0%,-1%,1%,-23%,/,
COC(=O)Cc1cc(=O)n(-c2ccccc2)[nH]1,8.9µM*,-4%,?,3%,-18%,37,
Cc1ccc(F)c([C@H]2[C@H]3C=CC[C@@H](C)[C@@H]3C(=O)N2Cc2ccccc2)c1,?,2%,-9%,-16%,24%,?,PR8 titer=9
COc1ccc(NC(=O)c2sc3nc4c(c(-c5ccc(OC)cc5)c3c2N)C(=O)CC(C)(C)C4)cc1,/,/,5%,/,/,/,
SMILES,NS1 inh,AMA1 RON2 block,AmpC detergent,SARS PLpro yeast,AmpC no deterg,NS1 inh valid,others
Cc1cc(-c2ccc(NC(=O)[C@@H]3CCCC[C@@H]3C(=O)O)c(C)c2)ccc1NC(=O)[C@@H]1CCCC[C@@H]1C(=O)O,4µM*,13%,1%,1%,3%,?,
COc1cccc(N(C(=O)Cn2nnc(-c3ccc(C)cc3)n2)C(C(=O)NC(C)(C)C)c2c[nH]c3ccccc23)c1 (stereo not given),?,?,-5%,-1%,21%,17,
CC1=NN=C(c2ccc(N)cc2)c2cc3c(cc2C1)OCO3,35µM*,-7%,-3%,/,19%,11,
COc1ccccc1NS(=O)(=O)c1ccc(C)c(NC(=O)c2ccc(S(=O)(=O)N3CCCCCC3)cc2)c1,20µM*,0%,2%,?,-22%,7,
CCCC1(c2ccccc2)NC(=O)N(CC(=O)c2[nH]c(C)c(C(=O)OCC)c2C)C1=O (stereo not given),?,0%,-2%,0%,5%,16,PR8 titer=6.7*
COc1ccc(N2CCN(C(=O)c3cc(S(=O)(=O)N4CCC(C)CC4)cn3C)CC2)cc1,/,/,0%,/,/,/,
COC(=O)CSCc1nc(-c2ccc(C(=O)OC)cc2)oc1C,/,/,14%,/,/,/,
NC(=O)Nn1c(CCC(=O)O)ccc1-c1ccc(F)cc1,?,-3%,1%,?,-16%,9,
COc1ccc(-c2cn3nc(N4CCC(C(=O)NCc5cccc(Cl)c5)CC4)sc3n2)cc1,/,/,10%,/,/,/,
COc1cc(/C=C\C(=O)NCc2ccc3c(c2)cc(C)n3C)cc(OC)c1OC,?,-20%,-1%,1%,36%,3,
CC1=C(CC/C(C)=N/NC(N)=S)C(C)(C)CCC1,-9%,44%,-4%,14µM*,-23%,/,
O=C(NC1CCCc2ccccc21)c1ccc2c(c1)sc1nc(-c3ccccc3)cn12 (stereo not given),/,/,19%,/,/,/,
CC1Cc2cc(S(=O)(=O)CCC(=O)NCc3ccccc3Cl)ccc2N1C(=O)C1CC1 (stereo not given),/,/,15%,/,/,/,
COc1ccc(C(CCNCc2ccc(N(C)C)cc2)c2ccccc2)cc1 (stereo not given),-4%,20µM*,-2%,1%,1%,/,
COc1ccccc1CNS(=O)(=O)c1ccc2c(c1)CC(C)N2C(C)=O (stereo not given),/,/,-6%,/,/,/,
Cn1c(=O)[nH]c(=O)c2c1nc(Br)n2CC(O)COc1ccccc1 (stereo not given),7.1µM*,12%,-4%,18%,-21%,-2,
O=S(=O)(O)c1cc(O)c2c(O)c(N=Nc3cc(Cl)ccc3O)c(S(=O)(=O)O)cc2c1,-4%,-27%,-9%,0%,-34%,/,
O=C(C1CCCN(S(=O)(=O)c2cccc3nonc23)C1)N1CCC(Cc2ccccc2)CC1 (stereo not given),10µM*,-4%,-4%,/,/,-33,
Cc1ccc(CCC(=O)NCc2ccccc2)o1,5µM*,15%,9%,-3%,22%,1,
CCOc1ccc(OCC)c(NS(=O)(=O)c2cccc3nsnc23)c1,?,-19%,-4%,-1%,-10%,3,
O=C(c1ccc2c(=O)n(CC3CCCO3)c(=S)[nH]c2c1)N1CCN(c2ccccc2)CC1 (stereo not given),?,27%,-2%,-3%,-10%,0,
COc1ccccc1C(=O)Nc1nnc(SCC(=O)NCC2CCCO2)s1 (stereo not given),1%,-16%,-2%,1%,90%,/,
